Drawing on PubChem BioAssay (NCI), this text covers growth for 31 compounds.

Molecules are shown by their SMILES. This is part of a sample that, as a whole, favours compounds with a hit. Of some 83,000 tested, about 20% had one in any assay.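 Cell lines were cultured in 96-well plates, exposed to a single compound concentration, and assessed for percent growth 48 hours later.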 Activity calls are given as the source filed them. Rule for the calls: active = growth percent below 10; inactive = the rest.

In the assay the test system is U251 CNS. The assay is described as follows: NCI-60 one-dose screen, 48 h (100 = growth as untreated, 0 = no growth, -100 = all killed). The conditions noted are these: 10 µM unless noted.
Regarding `ClCCN(CCCl)C(c1ccccc1)c1ccc(Cl)cc1` (stereo unspecified), the growth was 82.6% (inactive).

On to `CCCCn1cc(C(=O)/C(C#N)=C/c2cc3ccccc3nc2Cl)c2cc(OC)ccc21`, for which the growth is 83.2% (inactive).

Consider `CC(=O)C1C(=O)N(C)C(=O)N(C)C1=O`, for which the growth is 96.1% (inactive).

Take `CC1(C)N=C(N)N=C(N)N1c1cccc(C(=O)Nc2cccc(S(=O)(=O)F)c2)c1`: the growth is 99.8% (inactive).

For the compound `C[C@]12CC[C@@H]3C4=C(CC[C@H]3[C@@H]1CC[C@@H]2O)CC(=O)CC4`, the growth is 96.8% (inactive).

`NC(Cc1ccc2c(c1)OCO2)c1ccc2c(c1)OCO2` (stereo unspecified): the growth is 107% (inactive).

For `COc1ccc(-c2ccc(OC)c(OC)c2OC)cc1`, the growth was 22.9% (inactive).

With `CC1(C)N=C(N)N=C(N)N1c1ccc(CCCCc2ccc(S(=O)(=O)F)cc2)c(Cl)c1`, the growth was 9.69% (active).

As for `COc1ccc(C2=NN(c3ccccc3)C(c3sc(N(CCCl)CCCl)nc3Cl)C2)cc1` (stereo unspecified), the growth is 94.4% (inactive).

Turning to `CSc1ccccc1NP1(=O)OCC(C)([N+](=O)[O-])CO1` (stereo unspecified), the growth was 95.8% (inactive).

In the case of `Cc1ccc(N)cc1[As]=[As]c1cc(N)ccc1C` (stereo unspecified), the growth was -98.7% (active).

On to `CCC(C)[C@H]1O[C@]2(C=C[C@@H]1C)C[C@@H]1C[C@@H](C/C=C(\C)[C@@H](OC3C[C@H](OC)C(O[C@H]4C[C@H](OC)[C@@H](O)[C@H](C)O4)[C@H](C)O3)[C@@H](C)/C=C/C=C3\CO[C@@H]4[C@H](O)C(C)=C[C@@H](C(=O)O1)[C@]34O)O2` (stereo partly specified), for which the growth is -16% (active).

Take `CC1(C)N=C(N)N=C(N)N1c1ccc(CCCCc2ccc(S(=O)(=O)F)cc2)cc1`: the growth was 16.7% (inactive).

In the case of `Cc1ccc(C(=O)C2CN(C)CCC2(O)c2ccc(C)cc2)cc1` (stereo unspecified), the growth is 104% (inactive).

Turning to `O=S(=O)(O)c1ccc(-c2ccc([As](=O)(O)O)cc2)cc1`, the growth is 95.6% (inactive).

As to `O=C1NC(=O)C(CN2C(=O)C3(c4ccccc42)[C@H](Cl)C(=O)N3c2ccccc2)C(=O)N1` (stereo partly specified), the growth was 72.6% (inactive).

For `O=[N+]([O-])c1cc([N+](=O)[O-])c(Cl)c(Cl)c1Cl`, the growth is -79.4% (active).

Take `C=CCC1(CC)C(=O)NC(=S)NC1=O`: the growth is 101% (inactive).

As for `CCC[CH2][Sn]([CH2]CCC)([CH2]CCC)[O]C(=O)CC`, the growth is -84.6% (active).

For the compound `O=C(NCc1ccc([N+](=O)[O-])cc1)Nc1ccc(S(=O)(=O)F)cc1`, the growth is 85.7% (inactive).

In the case of `n1nc(-c2nonc2-c2nn[nH]n2)n[nH]1`, the growth was 101% (inactive).

As to `CC1(C)N=C(N)N=C(N)N1c1ccc(OCCCCOc2ccc(S(=O)(=O)F)cc2)c(Cl)c1`, the growth is 12% (inactive).

Take `O=[N+]([O-])c1ccc2cnn(CSP(=S)(c3ccccc3)c3ccccc3)c2c1`: the growth was 74.1% (inactive).

On to `CCN(CC)c1ccc(C=C2C(=O)NC(=S)NC2=O)cc1`, for which the growth is 77% (inactive).

Consider `Clc1ccc(SSC(Cl)(Cl)Cl)cc1`, for which the growth is 98.6% (inactive).

Regarding `[O]=[Sn]([CH]1CCCCC1)[CH]1CCCCC1`, the growth is -85.2% (active).

As for `ClCCN(CCCl)c1nc(Cl)c(C2CC(c3ccccc3)=NN2c2ccccc2)s1` (stereo unspecified), the growth was 86.1% (inactive).

On to `CC(=O)C1CCC2C3CC=C4CC(OC(=O)Cc5ccc(N(CCCl)CCCl)cc5)CCC4(C)C3CCC12C` (stereo unspecified), for which the growth was 106% (inactive).

Regarding `Cc1ccccc1O`, the growth is 105% (inactive).

As for `O=[N+]([O-])c1ccccc1N1CCNCC1`, the growth was 97.4% (inactive).

With `CC(=O)Nc1ccc(C=C2C(=O)NC(=O)NC2=O)cc1`, the growth was 103% (inactive).
